SW480 rereplic: induces DNA re-replication in SW480 colon adenocarcinoma cells. SW480 DNA re-replication, Hoechst DNA content imaging, 48 h. Potency, µM (highest dose often 46.1 µM), inactives show top-dose re-replication activation, hits mostly activators. 340,000 compounds, 1.8% hits. AID 624297; further: potency means the concentration at half of the fitted maximal effect; % of control where 0% means no effect; nearly all actives have a fitted effect of over 55% in size
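Compounds, transferred as 23 nL by pin tool, were incubated with cells for 48 hr; DNA content per nucleus was then quantified by Hoechst staining and fluorescence plate imaging.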
VP16 counter: counter-screen for ROR gamma inhibitors: Gal4-VP16 reporter; Drosophila S2 Gal4-VP16 UAS-luciferase, luminescence, 20 h; Potency, µM (top dose mostly 53.6 µM), for inactives: at the top dose activity, negative = inhibition, usual class: inhibitors; 310,000 compounds, 3.5% hits;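 further: Gal4-VP16 expression switched on by copper sulfate through the metallothionein promoter; potency means the concentration at half of the fitted maximal effect; on the % scale 0 is the no-effect control and ±100 the full control effect; nearly all actives have a fitted effect of over 50% in size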
IL1B secr inh: inhibitors of inflammasome signaling (IL-1 beta secretion); activity change, % at 57.5 µM; 360,000 compounds, 4.7% hits; AID 743279; THP-1 LPS/ATP IL-1B secretion, AlphaLISA, 16 h; stronger effect = lower value; in the data active means activity change below about -50%; inconclusive means mostly about -30% to -49%; further: on the % scale 0 is the no-effect control and ±100 the full control effect
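THP-1 cells pretreated 1 hr with compounds (up to 57.5 uM final), then stimulated with LPS (250 ng/mL final) plus ATP (1.25 mM final); secreted IL-1B measured by AlphaLISA after 16 hr, decreased signal indicating inhibition.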
RORg inh: inhibitors of mouse ROR gamma transcriptional activity | 310,000 compounds, 5.4% hits | AID 2551 | Drosophila S2 Gal4-RORgamma UAS-luciferase reporter, 20 h | P51450 | Potency, µM (top dose mostly 53.6 µM), for the others: at the top dose activity change, negative = inhibition, hits mostly inhibitors; further: potency means the concentration at half of the fitted maximal effect; on the % scale 0 is the no-effect control and ±100 the full control effect; nearly all actives have a fitted effect of over 60% in size
Target sequence (P51450 whole entry, looked up, the tested form may be a part): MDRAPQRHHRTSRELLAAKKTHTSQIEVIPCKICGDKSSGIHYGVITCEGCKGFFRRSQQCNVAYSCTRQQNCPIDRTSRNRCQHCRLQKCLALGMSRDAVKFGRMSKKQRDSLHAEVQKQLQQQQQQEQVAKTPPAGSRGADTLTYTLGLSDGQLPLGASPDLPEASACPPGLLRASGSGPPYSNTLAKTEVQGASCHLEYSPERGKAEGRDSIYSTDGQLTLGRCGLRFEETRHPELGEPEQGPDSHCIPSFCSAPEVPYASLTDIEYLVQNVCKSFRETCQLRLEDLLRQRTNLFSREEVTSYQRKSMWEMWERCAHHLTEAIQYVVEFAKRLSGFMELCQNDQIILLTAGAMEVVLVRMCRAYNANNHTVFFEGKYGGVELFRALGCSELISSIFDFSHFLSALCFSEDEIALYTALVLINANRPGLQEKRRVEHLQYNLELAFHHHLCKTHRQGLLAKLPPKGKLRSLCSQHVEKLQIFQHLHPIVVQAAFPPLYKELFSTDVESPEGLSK
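ROR gamma transcriptional activity was tracked as Gal4-UAS luciferase output in stably transfected Drosophila Schneider cells, with compound added 1 hr before 700 uM copper sulfate induction and a 20 hr ambient-temperature incubation.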
MCF10A rereplic: DNA re-replication induction in MCF 10a cells | AID 624296 | 350,000 compounds, 2.9% hits | MCF 10A DNA re-replication, Hoechst nuclear intensity, 48 h | Potency, µM (highest dose often 46.1 µM), for inactives: at the top dose activity, positive = re-replication, actives largely listed as activators; further: potency means the concentration at half of the fitted maximal effect; % of control where 0% means no effect; nearly all actives have a fitted effect of over 50% in size
Numbers without * were called inactive; [ ] = another dose, or the depositor's remark. Compounds with a hit are over-represented: about 11% of the library has one in this group of screens. Unless noted, the call rests on the fitted dose curve; in most records, active means well fitted curve in the direction sought with a large enough effect; inconclusive means small, poorly fitted or top-dose-only effect, or another doubt; inactive means no such curve, though single readings can be large; an effect the other way counts as inactive or inconclusive.

`Cc1ccc(S(=O)(=O)NN2C(=O)c3ccccc3NC2c2ccccn2)cc1` (stereo not given) gave SW480 rereplic inconclusive, VP16 counter 1.6%, IL1B secr inh -111.5*, RORg inh -11.6% and MCF10A rereplic inconclusive.
For CN(Cc1cnn(Cc2ccccc2)c1)C(=O)c1cccc(S(=O)(=O)N2CCOCC2)c1 the results were SW480 rereplic 18.4µM*, IL1B secr inh 54.2 and MCF10A rereplic inconclusive.
`CC(=O)Nc1ccc(/C=N/Nc2nncc3ccccc23)cc1` gave SW480 rereplic 2.5%, VP16 counter -17.0%, IL1B secr inh inconclusive, RORg inh -18.5% and MCF10A rereplic 15.9%.
For NCCc1nnc(SCc2c(F)cccc2Cl)o1 the results were SW480 rereplic -8.5%, VP16 counter 8.5%, IL1B secr inh -15.6, RORg inh 14.8% and MCF10A rereplic -4.4%.
`S=C(Nc1ccc(Cl)c(Cl)c1)NC1CCN(Cc2ccccc2)CC1` gave SW480 rereplic inconclusive, VP16 counter 35.5µM*, IL1B secr inh -108.5*, RORg inh inconclusive and MCF10A rereplic inconclusive.
`Cc1c(NC(=O)c2cccc(F)c2)c(=O)n(-c2ccccc2)n1C` gave SW480 rereplic 1.0%, VP16 counter -9.2%[0.365 µM], IL1B secr inh -1.2, RORg inh -4.6% and MCF10A rereplic -20.6%.
Screening COc1ccc(CNc2nc(NCc3ccc(OC)cc3)c3ncn(C(C)C)c3n2)cc1 returned VP16 counter -23.7% and RORg inh inconclusive.
O=C(Cc1ccc([N+](=O)[O-])cc1)Nc1ccc2c(c1)CCC2 was read as SW480 rereplic -6.8%, VP16 counter -2.8%, IL1B secr inh -7.9, RORg inh -29.7% and MCF10A rereplic 0.2%.
Screening COc1ccccc1N(CC(=O)Nc1ccc(Br)cc1F)S(=O)(=O)c1cccs1 returned SW480 rereplic -45.5%, IL1B secr inh -54.5* and MCF10A rereplic inconclusive.
`CCC1(c2ccc(O)cc2)NC(=O)N(C)C1=O` (stereo not given) gave VP16 counter -2.9% and RORg inh -0.5%.
`Cc1nccn1CCc1n[nH]c(=S)n1Cc1ccccc1` gave SW480 rereplic -7.3%, VP16 counter 0.2%, IL1B secr inh 0.1, RORg inh -26.6% and MCF10A rereplic 0.5%.
Screening COc1ccc2cnnc(SCC(=O)Nc3ccccc3)c2c1OC returned SW480 rereplic -5.8%, VP16 counter -4.5%, IL1B secr inh -58.1*, RORg inh 33.5% and MCF10A rereplic -7.9%.
CC(C)Cn1nc(NC(=O)C2CCCO2)c2cc3ccccc3nc21 (stereo not given) was read as SW480 rereplic 28.6%, VP16 counter 4.8%, IL1B secr inh -2.0, RORg inh -23.5% and MCF10A rereplic -8.0%.
For O=C(NNC(=S)Nc1ccccc1Cl)c1ccccc1Br the results were SW480 rereplic -7.1%, VP16 counter inconclusive, IL1B secr inh 0.0, RORg inh 7.94µM* and MCF10A rereplic -0.5%.
Screening COc1ccc(C(C)(NC(C)=O)c2nc(-c3ccccc3OC)cs2)cc1 (stereo not given) returned IL1B secr inh -22.8.
`Cc1ccc(O)c(/C=N/NC(=O)Cc2ccc(Cl)cc2)c1` gave SW480 rereplic 4.7%, VP16 counter 0.631µM*, IL1B secr inh 95.3, RORg inh 0.631µM* and MCF10A rereplic -0.3%.
Screening CN1C(=O)/C(=C/c2cc3c(cc2Br)OCO3)NC1=S returned SW480 rereplic -4.5%, VP16 counter inconclusive, IL1B secr inh 19.9, RORg inh 4.47µM* and MCF10A rereplic 10.6%.
`O=S1(=O)CC(N2CCN(CC3CC3)CC2)CN1Cc1cn(Cc2ccccc2C(F)(F)F)nn1` (stereo not given) gave IL1B secr inh 8.5.

Assay outcomes from PubChem.
